# Records with an inconclusive call do not appear. A number with no mark means an inactive call. The source made the active and inactive calls. Calls follow the shape of the dose curve; as a rule, active = well fitted inhibition curve with a large enough effect; inconclusive = small, poorly fitted or top-dose-only effect; inactive = flat fitted curve, though single readings scatter.
# How the values were obtained:
# CRL-7250 = normal cell line; experiment: Cytotoxic Profiling of Annotated Libraries Using Quantitative High-Throughput Screening (AID 1296008); details: Five cell lines viability, CellTiter-Glo ATP luminescence, 48-72 h; max response: hits give low values; also: nearly all actives have a fitted effect of over 60% in size
# Outline: (§1)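 Cytotoxicity was measured as CellTiter-Glo ATP luminescence, read after 10 min at room temperature. Compound treatment of the cells lasted 48 or 72 hr at 37 degrees Celsius in a qHTS format.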
# HEK293 = experiment: as above; details: Five cell lines viability, CellTiter-Glo ATP luminescence, 48-72 h; max response: hits give low values
# Outline: as §1
# % is scaled to controls: 0 for no effect and ±100 for the full control effect; potency is read from the fitted curve at half-maximal effect.
structure (smiles),measurement,setting,value
C=C[C@@H]1[C@H](O[C@@H]2O[C@H](CO)[C@@H](O)[C@H](O)[C@H]2O)OC=C(C(=O)O)[C@H]1CCOC(=O)/C=C/c1ccc(O)c(O)c1,max response,CRL-7250,1.95%
same,max response,HEK293,4.3%
CC(=O)O[C@@](C)(C(=O)/C=C/C(C)(C)O)[C@H]1[C@H](O)C[C@@]2(C)[C@@H]3CC=C4[C@@H](C=C(O)C(=O)C4(C)C)[C@]3(C)C(=O)C[C@]12C,Potency,CRL-7250,2820 nM (active)
same,Potency,HEK293,5630 nM (active)
COc1cc(Nc2nc3ccccc3nc2NS(=O)(=O)c2ccc(NC(=O)c3ccc(OC)c(C)c3)cc2)cc(OC)c1,max response,CRL-7250,-3.06%
same,max response,HEK293,1.81%
CC1CC[C@]2(C(=O)O)CC[C@]3(C(=O)O)C(=CCC4[C@@]5(C)CC[C@H](O[C@@H]6O[C@H](CO)[C@@H](O)[C@H](O)[C@H]6O)C(C)(C)C5CC[C@]43C)C2C1C (stereo partly specified),max response,CRL-7250,-9.19%
same,max response,HEK293,-4.94%
C[C@@H]1C[C@@H](O)[C@@]23CO[C@@H](O)[C@@H]2CCC[C@@H]3[C@@]12C[C@@H](c1ccoc1)OC2=O,max response,CRL-7250,0.0668%
same,max response,HEK293,-9.22%
CC(=O)O[C@H]1[C@H](O[C@H]2[C@@H]3C=CO[C@@H](O[C@@H]4O[C@H](CO)[C@@H](O)[C@H](O)[C@H]4O)[C@@H]3[C@@]3(CO)O[C@@H]23)O[C@@H](C)[C@H](OC(=O)/C=C/c2ccccc2)[C@H]1OC(=O)/C=C/c1ccccc1,max response,CRL-7250,-1.73%
same,max response,HEK293,-0.402%
O=C(c1ccc2nccnc2c1)N1CCCCC1,max response,CRL-7250,-4.12%
same,max response,HEK293,-81.1%
COC(=O)C12CCC(C)C(C)C1C1=CCC3C4(C)CCC(OC(C)=O)C(C)(C)C4CCC3(C)C1(C)CC2 (stereo unspecified),max response,CRL-7250,-3.42%
same,max response,HEK293,0.571%
COCCOc1ccc(N2CCN(CCn3ncc4c3nc(N)n3nc(-c5ccco5)nc43)CC2)cc1,outcome,CRL-7250,inactive
same,max response,HEK293,-9.01%
CC(=O)OC1C(=O)C2(C)C(O)CC3OCC3(OC(C)=O)C2C(OC(=O)c2ccccc2)C2(O)CC(OC(=O)C(O)C(NC(=O)c3ccccc3)c3ccccc3)C(C)=C1C2(C)C (stereo unspecified),Potency,CRL-7250,58 nM (active)
same,Potency,HEK293,7.3 nM (active)
C=C1CN(Cc2ccc(C(=O)Nc3ccccc3N)cc2)C(=O)c2ccccc21,Potency,CRL-7250,2060 nM (active)
same,Potency,HEK293,1460 nM (active)
C=C1CCC2C(C)(C(=O)O)CCCC2(C)C1CC/C(=C\CO)CO (stereo unspecified),max response,CRL-7250,0.544%
same,max response,HEK293,2.54%
CC(O)(CC(=O)O)CC(=O)OCc1ccc(O[C@@H]2O[C@H](CO)[C@@H](O)[C@H](O)[C@H]2O)cc1 (stereo partly specified),outcome,CRL-7250,inactive
same,max response,HEK293,-1.35%
C/C1=C\CCC2=C[C@@H](OC2=O)c2c(C)coc2C1,max response,CRL-7250,1.59%
same,max response,HEK293,-3.99%
CC1OC(OC2C(C)OC(OC3C(OC(=O)C45CCC(C)(C)CC4C4=CCC6C7(C)CCC(OC8OC(C(=O)O)C(O)C(O)C8OC8OC(CO)C(O)C(OC9OC(C)C(O)C(O)C9O)C8O)C(C)(CO)C7CCC6(C)C4(C)CC5)OC(CO)C(O)C3O)C(O)C2O)C(O)C(O)C1O (stereo unspecified),max response,CRL-7250,3.83%
same,max response,HEK293,1.99%
CC1=CC(=O)CC2C1(O)CCC(C)C21CC(c2ccoc2)OC1=O (stereo unspecified),max response,CRL-7250,-9.3%
same,max response,HEK293,-14.1%
CC(C)CN(C[C@@H](O)[C@H](Cc1ccccc1)NC(=O)O[C@@H]1CO[C@H]2OCC[C@H]21)S(=O)(=O)c1ccc(N)cc1,max response,CRL-7250,4.36%
same,max response,HEK293,-6.82%
N#Cc1ccc2[nH]cc(CCCCN3CCN(c4ccc5oc(C(N)=O)cc5c4)CC3)c2c1,max response,CRL-7250,-7.54%
same,Potency,HEK293,8200 nM (active)
Cc1cc(C(=O)N2Cc3cnn(C)c3Nc3ccccc32)ccc1CNC(=O)N1CCC[C@H]1C(=S)N1CCCN(C)CC1,max response,CRL-7250,2.05%
same,max response,HEK293,-0.106%
Cc1cc(Cl)ccc1COc1ccnn1-c1cc(C(=O)O)ccn1,max response,CRL-7250,0.791%
same,max response,HEK293,-13.3%
COc1ccc(CN2C(=O)C(=O)c3cc(S(=O)(=O)N4CCC[C@H]4COc4cccnc4)ccc32)cc1,outcome,CRL-7250,inactive
same,outcome,HEK293,inactive
O=C(OCC1=CC(O)C2C=CO[C@@H](O[C@@H]3O[C@H](CO)[C@@H](O)[C@H](O)[C@H]3O)C12)c1ccccc1 (stereo partly specified),max response,CRL-7250,-3.02%
same,max response,HEK293,-4.16%
COc1c2ccoc2cc2oc(CO[C@@H]3O[C@H](CO)[C@@H](O)[C@H](O)[C@H]3O)cc(=O)c12,max response,CRL-7250,-0.0339%
same,max response,HEK293,1.44%

# Reference: PubChem BioAssay (NCATS)
